PubChem BioAssay (Tox21)
“And” between values parts separate entries of the source, which are not always exact repeats. Equal entries are not always repeated. Results filed as inconclusive are left out. The source made the active and inactive calls. Unless noted, the call rests on the fitted dose curve; in most records, active means well fitted curve in the direction sought with a large enough effect in the repeat runs; inconclusive means weak or mixed curves; inactive means no such curve, though single readings can be large; an effect the other way counts as inactive or inconclusive.

How the values were obtained:
[1] = qHTS assay for small molecules that induce genotoxicity in human embryonic kidney cells expressing luciferase-tagged ATAD5 (AID 651632); further: nearly all actives have a fitted effect of over 15% in size; further: potency means the concentration at half of the fitted maximal effect
Method in brief: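 Concentration-response screen for ATAD5 upregulation in HEK293T luciferase reporter cells; 16 hr treatment at 37C, then luminescence after 30 min with Amplite at room temperature.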

[2] = qHTS assay for small molecule agonists of the p53 signaling pathway - cell viability (AID 651633; calls by dose curve; further: nearly all actives have a fitted effect of over 30% in size; further: potency means the concentration at half of the fitted maximal effect)
Method in brief: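 p53RE-bla cells, seeded at 4,000 per well and rested 5 h at 37 C/5% CO2, received compounds in DMSO for 16 h at 37 C. CellTiter-Glo was then added, and luminescence was read after 30 min at room temperature to gauge cytotoxicity.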

[3] = qHTS assay for small molecules that induce genotoxicity in human embryonic kidney cells expressing luciferase-tagged ATAD5 - cell viability (AID 651634; calls by dose curve; further: nearly all actives have a fitted effect of over 25% in size; further: potency means the concentration at half of the fitted maximal effect)
Method in brief: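 15.5 hr compound or vehicle exposure of HEK293T cells expressing luciferase-tagged ATAD5 at 37C; live-cell protease activity is read by fluorescence after 30 min of CellTiter-Fluor.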

[4] = qHTS assay for small molecule disruptors of the mitochondrial membrane potential - cell viability (AID 720634; calls by dose curve; further: nearly all actives have a fitted effect of over 20% in size; further: potency means the concentration at half of the fitted maximal effect)
Method in brief: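 In this qHTS format, HepG2 cells plated overnight were pinned with compound, incubated 1 hr, and assayed for ATP luminescence with CellTiter-Glo after m-MPI dye addition.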

[5] = qHTS assay to test for compound auto fluorescence at 590 nm (red) in HepG2 cells (AID 720674)
Method in brief: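 Compound auto-fluorescence is scored relative to Rose Bengal sodium, measured at 540/590 nm in live HepG2 cultures after 1 hr compound contact (37 C, 5% CO2).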

[6] = qHTS assay to test for compound auto fluorescence at 535 nm (green) in HepG2 cells (AID 720675)
[7] = qHTS assay to test for compound auto fluorescence at 460 nm (blue) in HEK293 cells (AID 720678)
Method in brief: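 Cells were seeded and left to adhere for 4-5 hr at 37C. Compounds were then pin-transferred. After an overnight incubation at 37C under 5% CO2, intrinsic fluorescence at 405/460 nm was measured and referenced to triamterene.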

[8] = qHTS assay to test for compound auto fluorescence at 590 nm (red) in HEK293 cells (AID 720679)
Method in brief: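 Each well held 2,000 HEK293 cells in medium containing 10% dialyzed FBS. Following 4-5 hr attachment at 37C, 23 nL test compound or DMSO was added; plates sat overnight, and red fluorescence (540/590nm) was recorded.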

[9] = qHTS assay for small molecule disruptors of the mitochondrial membrane potential (AID 720635); further: potency means the concentration at half of the fitted maximal effect
Method in brief: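 HepG2 cells (2,000/well) attached overnight at 37C, then took compound for 1 hr at 37C, 5% CO2. Mito-MPS dye was added for 30 min; fluorescence was read at 490/535 nm (monomers) and 540/590 nm (aggregates).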
On the % scale 0 is the no-effect control and ±100 the full control effect.

O=Cc1ccc(F)cc1
inactive: Potency [1] | Potency [2] | Potency [3] | Potency [4] | Potency [5] | Potency [6] | Potency [7] | Potency [8]

Nc1ncnc2c1ncn2[C@@H]1O[C@H](COP(=O)(O)O)[C@@H](O)[C@H]1O
inactive: Potency [1] | Potency [2] | Potency [3] | Potency [4] | Potency [5] | Potency [6] | Potency [8]

COc1ccc2sc(C(=O)Nc3nnn[nH]3)c(OC(C)C)c2c1
inactive: Potency [1] | Potency [4] | Potency [5] | Potency [6] | Potency [7] | Potency [8]
active: Potency [2] 24.2 µM

CCOC(=O)[C@@](C)(N)Cc1ccc(O)c(O)c1
inactive: Potency [1] | Potency [2] | Potency [3] | Potency [4] | Potency [9] | fluorescence, relative to Rose Bengal [5] -0.208% [at 18.6 µM] | fluorescence, % of fluorescein control [6] -0.17% [at 18.6 µM] | fluorescence, % of fluorescent control [8] 0.559% [at 18.6 µM]

C[C@@H]1CC[C@H]2C(C)(C)[C@H]3C[C@@]12CC[C@@]3(C)O
inactive: Potency [1] | Potency [2] | Potency [3] | Potency [5] | Potency [6] | Potency [8]

COCC(=O)O[C@]1(CCN(C)CCCc2nc3ccccc3[nH]2)CCc2cc(F)ccc2[C@@H]1C(C)C
active: Potency [2] 11.9 µM | Potency [3] 10.6 µM | Potency [4] 26.6 µM | Potency [9] 3.35 µM
inactive: Potency [5] | Potency [6] | Potency [8]

COC(=O)[C@]1(C)CCC[C@@]2(C)[C@H]1CC=C1C=C(C(C)C)CC[C@@H]12
inactive: Potency [1] | Potency [4] | Potency [5] | Potency [6] | Potency [7] | Potency [8]

Cc1ccc2ccc3cccc4ccc1c2c34
active: Potency [9] 38.5 µM
inactive: Potency [2] | Potency [3] | Potency [4] | Potency [5] | Potency [6] | Potency [7] | Potency [8]

CC=O
inactive: Potency [1] | Potency [5] | Potency [6] | Potency [8]

CCCCC(CC)COC(=O)c1ccc(O)cc1 (configuration not stated)
inactive: Potency [3] | Potency [5] | Potency [6] | Potency [7] | Potency [8]
active: Potency [2] 54.3 µM | Potency [4] 8.6 µM and 24.3 µM | Potency [9] 5.43 µM and 6.11 µM

CCCOc1sc(C(=O)N2CCC(c3cc(CN)ccc3F)CC2)c(C)c1Br
inactive: Potency [1] | Potency [3] | Potency [4] | Potency [5] | Potency [6] | Potency [7] | Potency [8]

NC1(c2ccc(-c3nc4ccn5c(=O)[nH]nc5c4cc3-c3ccccc3)cc2)CCC1
active: Potency [9] 13.3 µM
inactive: Potency [1] | Potency [4] | Potency [5] | Potency [6] | Potency [8]

O=C1NCCN1CCN1CCC(c2cn(-c3ccc(F)cc3)c3ccc(Cl)cc23)CC1
inactive: Potency [1] | Potency [4] | Potency [5] | Potency [6] | Potency [7] | Potency [8]
active: Potency [3] 29.8 µM

CCCCCCCCCCCCCC[n+]1ccccc1
inactive: Potency [1] | Potency [3] | Potency [4] | Potency [5] | Potency [6] | Potency [7] | Potency [8]
active: Potency [9] 21.7 µM

CCN1CCN(c2cc(-c3ccc(F)cc3)c3c(n2)CCCCCC3)CC1
inactive: Potency [1] | Potency [3] | Potency [4] | Potency [9] | Potency [5] | Potency [6] | Potency [8]

c1cc(OCC2CO2)cc(OCC2CO2)c1 (configuration not stated)
inactive: Potency [1] | Potency [4] | Potency [5] | Potency [6] | Potency [7] | Potency [8]

COc1cccc(CCc2ccccc2OCC(CN(C)C)OC(=O)CCC(=O)O)c1 (configuration not stated)
inactive: Potency [1] | Potency [3] | Potency [4] | Potency [5] | Potency [6] | Potency [7] | Potency [8]

O=C1c2c(O)ccc(O)c2C(=O)c2c(NCCNCCO)ccc(NCCNCCO)c21
inactive: Potency [4] | fluorescence, relative to Rose Bengal [5] 0.231% [at 18.6 µM] | fluorescence, % of fluorescein control [6] -0.149% [at 18.6 µM] | fluorescence, % of triamterene [7] -0.405% [at 18.6 µM] | fluorescence, % of fluorescent control [8] -1.36% [at 18.6 µM]
active: Potency [2] 4.52 µM | Potency [3] 9.02 µM

C[C@@]12C(=O)OC(=O)[C@]1(C)C1CCC2O1
inactive: Potency [4] | fluorescence, relative to Rose Bengal [5] 0.463% [at 18.6 µM] | fluorescence, % of fluorescein control [6] -0.0054% [at 18.6 µM] | fluorescence, % of triamterene [7] -0.421% [at 18.6 µM] | fluorescence, % of fluorescent control [8] -0.0987% [at 18.6 µM]
active: Potency [1] 0.902 µM | Potency [3] 3.59 µM | Potency [9] 0.101 µM

CCN(CC)CCOC(=O)C1(C2CCCCC2)CCCCC1
inactive: Potency [2] | Potency [3] | Potency [4] | Potency [5] | Potency [6] | Potency [7] | Potency [8]

CCCCCCCC/C=C\CCCCCCCC(=O)NCc1ccc(O)c(OC)c1
active: Potency [9] 11.9 µM
inactive: Potency [1] | Potency [3] | Potency [4] | Potency [5] | Potency [6] | Potency [7] | Potency [8]

CCc1ccc(O)c(C(C)(C)C)c1
inactive: Potency [1] | Potency [3] | Potency [4] | Potency [5] | Potency [6] | Potency [7] | Potency [8]

CCCCCCCCCCCCN(CCO)CCO
active: Potency [2] 54.3 µM
inactive: Potency [1] | Potency [5] | Potency [6] | Potency [7] | Potency [8]

COc1cc(C(C)C)c2c(c1)S(=O)(=O)N(COc1cc(=O)n3cccc(OCCN4CCCCC4)c3n1)C2=O
inactive: Potency [1] | Potency [3] | Potency [4] | fluorescence, relative to Rose Bengal [5] 0.436% [at 18.6 µM] | fluorescence, % of fluorescein control [6] -0.0646% [at 18.6 µM] | fluorescence, % of triamterene [7] 0.0293% [at 18.6 µM] | fluorescence, % of fluorescent control [8] 0.266% [at 18.6 µM]

CCCCCCCC/C=C\CCCCCCCC(=O)N(C)CC(=O)O
inactive: Potency [1] | Potency [5] | Potency [6] | Potency [8]
active: Potency [2] 43.3 µM
